Assay in all cases: DAPPL (digital affinity profiling via proximity ligation, sequencing); 10 mM Tris-HCl pH 7.5, 50 mM NaCl, 1 mM DTT, 4% glycerol, room temperature, 30 min; GST-TFs on glutathione beads, 16-mer random dsDNA library, 0.1% formaldehyde crosslink after washing; high values mean tight binding
What all share (conditions): protein: recombinant; tags: N-terminal GST; dsDNA, one strand shown

Assay [1] has as its target T1, ERF (Homo sapiens, UniProt P50548 1-548).
T1 sequence: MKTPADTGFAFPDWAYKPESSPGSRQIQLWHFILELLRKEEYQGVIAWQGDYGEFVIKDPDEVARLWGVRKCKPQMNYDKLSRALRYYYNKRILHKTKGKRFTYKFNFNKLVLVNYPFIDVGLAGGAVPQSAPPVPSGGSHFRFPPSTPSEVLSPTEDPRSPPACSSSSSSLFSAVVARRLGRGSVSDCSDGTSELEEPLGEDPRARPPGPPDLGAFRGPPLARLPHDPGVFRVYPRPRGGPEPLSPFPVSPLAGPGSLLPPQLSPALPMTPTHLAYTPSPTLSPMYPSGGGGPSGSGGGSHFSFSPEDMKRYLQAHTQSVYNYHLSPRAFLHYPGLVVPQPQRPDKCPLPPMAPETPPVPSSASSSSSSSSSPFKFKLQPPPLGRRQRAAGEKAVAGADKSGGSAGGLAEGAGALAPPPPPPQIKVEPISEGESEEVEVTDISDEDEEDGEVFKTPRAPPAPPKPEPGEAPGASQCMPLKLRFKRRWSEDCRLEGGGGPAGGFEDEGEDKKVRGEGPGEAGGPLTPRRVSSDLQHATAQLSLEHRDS
The method in brief:
(§1)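 Human transcription factors carrying a GST fusion were produced in yeast, bound to glutathione beads, tagged with DNA barcodes and pooled together with a tag-only sample. Each pool was held with 200 nmole of a random double-stranded 16-mer DNA library in Tris/NaCl/DTT/glycerol buffer for 30 min at room temperature, then washed, crosslinked in 0.1% formaldehyde, proximity-ligated with BsaI/T4 ligase (1 h, 37 °C), PCR-amplified and sequenced on an Illumina NextSeq500. Binding signal is the read frequency of each hexamer for a given factor divided by its frequency in the tag-only sample.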

Assay [2] deals with T2, ETV3L (Homo sapiens, UniProt Q6ZN32 1-361).
T2 sequence: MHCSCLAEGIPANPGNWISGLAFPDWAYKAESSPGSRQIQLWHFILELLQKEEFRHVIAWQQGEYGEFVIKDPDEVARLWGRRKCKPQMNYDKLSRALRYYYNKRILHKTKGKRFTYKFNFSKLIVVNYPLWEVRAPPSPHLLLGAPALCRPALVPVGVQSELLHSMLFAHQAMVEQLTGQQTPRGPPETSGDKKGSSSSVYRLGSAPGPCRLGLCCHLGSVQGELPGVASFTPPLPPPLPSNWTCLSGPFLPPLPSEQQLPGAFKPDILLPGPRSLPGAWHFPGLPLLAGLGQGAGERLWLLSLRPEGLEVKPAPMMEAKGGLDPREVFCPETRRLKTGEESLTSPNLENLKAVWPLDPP
The method in brief:
as §1

The target in assay [3] is T3, ETS2 (Homo sapiens, UniProt P15036 1-469).
T3 sequence: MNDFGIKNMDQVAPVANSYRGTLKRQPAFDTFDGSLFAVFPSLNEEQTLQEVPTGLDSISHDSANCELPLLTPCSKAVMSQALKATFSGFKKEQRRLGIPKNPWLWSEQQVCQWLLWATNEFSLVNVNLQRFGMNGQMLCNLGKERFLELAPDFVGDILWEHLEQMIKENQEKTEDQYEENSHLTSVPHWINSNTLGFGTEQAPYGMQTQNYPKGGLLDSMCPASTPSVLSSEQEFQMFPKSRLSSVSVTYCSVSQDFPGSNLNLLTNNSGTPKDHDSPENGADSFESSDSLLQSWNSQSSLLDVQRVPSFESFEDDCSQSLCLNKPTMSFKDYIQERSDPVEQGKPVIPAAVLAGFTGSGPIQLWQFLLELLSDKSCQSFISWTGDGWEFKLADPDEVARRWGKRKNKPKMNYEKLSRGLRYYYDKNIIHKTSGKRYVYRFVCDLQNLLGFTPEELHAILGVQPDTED
The method in brief:
as §1

Assay [4] deals with T4, SPDEF (Homo sapiens, UniProt O95238 1-335).
T4 sequence: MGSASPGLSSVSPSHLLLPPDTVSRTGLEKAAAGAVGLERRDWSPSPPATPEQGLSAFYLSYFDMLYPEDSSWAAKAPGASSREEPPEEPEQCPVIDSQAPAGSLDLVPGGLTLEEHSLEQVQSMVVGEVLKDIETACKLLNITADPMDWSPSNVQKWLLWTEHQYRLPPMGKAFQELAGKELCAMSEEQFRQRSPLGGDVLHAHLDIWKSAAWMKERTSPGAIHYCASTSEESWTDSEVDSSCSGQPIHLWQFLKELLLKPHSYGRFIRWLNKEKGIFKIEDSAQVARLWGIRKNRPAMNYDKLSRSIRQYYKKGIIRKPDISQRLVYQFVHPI
The essentials:
as §1

In assay [5] the target is T5, ETV7 (Homo sapiens, UniProt Q9Y603 1-341).
T5 sequence: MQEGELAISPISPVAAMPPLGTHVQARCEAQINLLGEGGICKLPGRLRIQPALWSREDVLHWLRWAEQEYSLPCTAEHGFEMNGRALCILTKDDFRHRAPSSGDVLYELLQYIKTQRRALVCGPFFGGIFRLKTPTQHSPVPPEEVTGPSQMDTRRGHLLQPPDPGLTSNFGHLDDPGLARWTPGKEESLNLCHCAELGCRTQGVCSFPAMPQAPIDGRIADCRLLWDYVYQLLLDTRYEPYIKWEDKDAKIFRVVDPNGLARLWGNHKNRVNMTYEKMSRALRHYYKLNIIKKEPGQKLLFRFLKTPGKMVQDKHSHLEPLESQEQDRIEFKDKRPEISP
The method in brief: as §1

In assay [6] the target is T6, ELF5 (Homo sapiens, UniProt Q9UKW6-2 1-255).
T6 sequence: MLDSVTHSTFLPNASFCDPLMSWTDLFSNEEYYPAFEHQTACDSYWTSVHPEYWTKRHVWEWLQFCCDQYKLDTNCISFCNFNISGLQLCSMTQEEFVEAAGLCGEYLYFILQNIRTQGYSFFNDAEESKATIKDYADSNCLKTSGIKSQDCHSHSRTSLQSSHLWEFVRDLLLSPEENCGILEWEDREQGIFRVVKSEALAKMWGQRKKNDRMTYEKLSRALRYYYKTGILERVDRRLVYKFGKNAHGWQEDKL
The essentials: as §1

In assay [7] the target is T7, ETV3 (Homo sapiens, UniProt P41162-2 1-143).
T7 sequence: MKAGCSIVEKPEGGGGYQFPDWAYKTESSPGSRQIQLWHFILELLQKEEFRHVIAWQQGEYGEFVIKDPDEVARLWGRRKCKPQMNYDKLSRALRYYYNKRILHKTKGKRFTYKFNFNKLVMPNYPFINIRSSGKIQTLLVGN
The method in brief:
as §1

Assay [8] deals with ETV6 (Homo sapiens, UniProt P41212 1-452). The essentials:
as §1

Chain of ETV6 (P41212 whole entry): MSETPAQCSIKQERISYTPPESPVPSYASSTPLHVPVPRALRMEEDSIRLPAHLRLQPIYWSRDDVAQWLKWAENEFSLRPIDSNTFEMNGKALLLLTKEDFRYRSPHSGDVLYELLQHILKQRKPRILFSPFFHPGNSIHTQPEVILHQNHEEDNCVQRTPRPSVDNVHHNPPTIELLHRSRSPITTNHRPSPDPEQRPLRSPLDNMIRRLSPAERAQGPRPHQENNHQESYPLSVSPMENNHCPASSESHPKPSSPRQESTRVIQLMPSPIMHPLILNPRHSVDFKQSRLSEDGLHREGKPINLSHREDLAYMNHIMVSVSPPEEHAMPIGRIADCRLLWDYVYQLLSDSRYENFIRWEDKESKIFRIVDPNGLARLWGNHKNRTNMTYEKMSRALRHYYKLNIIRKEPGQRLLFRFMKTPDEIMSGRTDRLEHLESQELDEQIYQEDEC

With TTTTTA, the binding signal in assay [1] was 1.26 fold enrichment (6-mer frequency, TF over GST control); in assay [2], 1.29 fold enrichment (6-mer frequency, TF over GST control); in assay [3], 1.34 fold enrichment (6-mer frequency, TF over GST control); in assay [4] it was 1.29 fold enrichment (6-mer frequency, TF over GST control); in assay [5], 1.35 fold enrichment (6-mer frequency, TF over GST control); in assay [6], 1.27 fold enrichment (6-mer frequency, TF over GST control). Besides, the binding signal in assay [7] is 1.4 fold enrichment (6-mer frequency, TF over GST control); in assay [8] it was 1.33 fold enrichment (6-mer frequency, TF over GST control).
For CAAATG, the binding signal was 1.25 fold enrichment (6-mer frequency, TF over GST control) in assay [1]; 1.11 fold enrichment (6-mer frequency, TF over GST control) in assay [2]; 1.15 fold enrichment (6-mer frequency, TF over GST control) in assay [3]; 1.19 fold enrichment (6-mer frequency, TF over GST control) in assay [4]; 1.2 fold enrichment (6-mer frequency, TF over GST control) in assay [5]; 1.1 fold enrichment (6-mer frequency, TF over GST control) in assay [6]. The binding signal in assay [7] is 1.13 fold enrichment (6-mer frequency, TF over GST control); in assay [8], 1.18 fold enrichment (6-mer frequency, TF over GST control).
With CGTCTA, the binding signal in assay [1] was 1.29 fold enrichment (6-mer frequency, TF over GST control); in assay [2], 1.4 fold enrichment (6-mer frequency, TF over GST control); in assay [3] it was 1.29 fold enrichment (6-mer frequency, TF over GST control); in assay [4], 1.26 fold enrichment (6-mer frequency, TF over GST control); in assay [5], 1.28 fold enrichment (6-mer frequency, TF over GST control); in assay [6] it was 1.17 fold enrichment (6-mer frequency, TF over GST control). The binding signal in assay [7] was 1.26 fold enrichment (6-mer frequency, TF over GST control); in assay [8], 1.26 fold enrichment (6-mer frequency, TF over GST control).
Turning to CTCAGT, the binding signal in assay [1] was 1.11 fold enrichment (6-mer frequency, TF over GST control); in assay [2], 1.18 fold enrichment (6-mer frequency, TF over GST control); in assay [3] it was 1.1 fold enrichment (6-mer frequency, TF over GST control); in assay [4], 1.06 fold enrichment (6-mer frequency, TF over GST control); in assay [5], 1.12 fold enrichment (6-mer frequency, TF over GST control); in assay [6], 1.09 fold enrichment (6-mer frequency, TF over GST control). The binding signal is 1.24 fold enrichment (6-mer frequency, TF over GST control) in assay [7] and 1.08 fold enrichment (6-mer frequency, TF over GST control) in assay [8].
For the sequence TGCCCC, the binding signal is 1.15 fold enrichment (6-mer frequency, TF over GST control) in assay [1]; 1.28 fold enrichment (6-mer frequency, TF over GST control) in assay [2]; 1.12 fold enrichment (6-mer frequency, TF over GST control) in assay [3]; 1.21 fold enrichment (6-mer frequency, TF over GST control) in assay [4]; 1.18 fold enrichment (6-mer frequency, TF over GST control) in assay [5]; 1.18 fold enrichment (6-mer frequency, TF over GST control) in assay [6]. Besides, the binding signal in assay [7] is 1.3 fold enrichment (6-mer frequency, TF over GST control); in assay [8], 1.24 fold enrichment (6-mer frequency, TF over GST control).
With CGACCC, the binding signal in assay [1] is 1.36 fold enrichment (6-mer frequency, TF over GST control); in assay [2], 1.28 fold enrichment (6-mer frequency, TF over GST control); in assay [3], 1.29 fold enrichment (6-mer frequency, TF over GST control); in assay [4], 1.44 fold enrichment (6-mer frequency, TF over GST control); in assay [5] it was 1.28 fold enrichment (6-mer frequency, TF over GST control); in assay [6], 1.26 fold enrichment (6-mer frequency, TF over GST control). Besides, the binding signal in assay [7] was 1.4 fold enrichment (6-mer frequency, TF over GST control); in assay [8], 1.29 fold enrichment (6-mer frequency, TF over GST control).
For ACAAGC, the binding signal was 1.15 fold enrichment (6-mer frequency, TF over GST control) in assay [1]; 1.11 fold enrichment (6-mer frequency, TF over GST control) in assay [2]; 1.18 fold enrichment (6-mer frequency, TF over GST control) in assay [3]; 1 fold enrichment (6-mer frequency, TF over GST control) in assay [4]; 1.01 fold enrichment (6-mer frequency, TF over GST control) in assay [5]; 1.02 fold enrichment (6-mer frequency, TF over GST control) in assay [6]. The binding signal is 1.13 fold enrichment (6-mer frequency, TF over GST control) in assay [7] and 1.09 fold enrichment (6-mer frequency, TF over GST control) in assay [8].
Regarding CCAAAT, the binding signal is 1.11 fold enrichment (6-mer frequency, TF over GST control) in assay [1]; 1.02 fold enrichment (6-mer frequency, TF over GST control) in assay [2]; 1.08 fold enrichment (6-mer frequency, TF over GST control) in assay [3]; 1.05 fold enrichment (6-mer frequency, TF over GST control) in assay [4]; 1.06 fold enrichment (6-mer frequency, TF over GST control) in assay [5]; 1.01 fold enrichment (6-mer frequency, TF over GST control) in assay [6]. For the same sequence, the binding signal is 1.03 fold enrichment (6-mer frequency, TF over GST control) in assay [7] and 1.06 fold enrichment (6-mer frequency, TF over GST control) in assay [8].
